# “And” between values parts separate entries of the source, which are not always exact repeats. Identical values can stand only once. Counter-ions that a name gives are not always drawn.
# Test system: LOC_OS01G60330-cb001
# Assay: thermal shift delta Tm vs DMSO control; higher = stronger stabilization (binding)
# Conditions: 12.5 µM; protein concentration 2 µM
# Procedure, shortened: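 The melting temperature shift given here is a triplicate mean, measured against protein that received only DMSO. Melting temperatures came from Boltzmann fits of differential scanning fluorimetry data on E. coli-expressed, purified rice kinase domain constructs. Each 19.5 μl well contained 2 μM kinase, 100 mM potassium phosphate pH 7.5, 150 mM NaCl, 10% glycerol, 5 × SYPRO Orange and compound in DMSO. Plates were scanned from 25°C to 95°C at 0.05°C/s.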
row,SMILES,thermal shift delta Tm
1,C[C@H](CN(C)C)Oc1nc(Nc2cc3cccc(Cl)c3cn2)cnc1C#N,1.48 °C
2,CN1c2ccccc2C(=O)Nc2cnc(Nc3ccc(N4CCC(O)CC4)cc3)nc21,1.06 °C
3,CCNc1nc(Nc2cc(F)c(C(=O)N3CCOCC3)cc2OC)ncc1C(F)(F)F,1.21 °C
4,COc1cc2ncnc(Nc3ccc(Oc4ccccc4)cc3C)c2cc1OC,0.33 °C
5,O=C1NC(=O)/C(=C/c2cccc(C(F)(F)F)c2)S1,0.3 °C
6,COc1ccc(C(=O)Nc2sc3c(c2C(N)=O)CCCC3)cc1OC,1.24 °C
7,C#Cc1cccc(Nc2ncnc3cc(OCCOC)c(OCCO)cc23)c1,0.3 °C
8,FC(F)(F)c1ccc(/C=C/c2nc(COc3ccc(CCCCn4ccnn4)cc3)co2)cc1 [Mubritinib (TAK 165)],0.99 °C
9,CNC(=O)Nc1ccc(-c2nc(N3CC4CCC(C3)O4)c3cnn(C4CCC5(CC4)OCCO5)c3n2)cc1,1.5 °C
10,CC(C)(C)NS(=O)(=O)c1cncc(-c2cc(F)c3nc(N)nn3c2)c1,0.87 °C
11,C[C@@H]1CN(CC(=O)Nc2ccc3c(c2)Cc2cccc(-c4cc(=O)cc(N5CCOCC5)o4)c2S3)C[C@H](C)O1,0.66 °C
12,COCCOc1ccc2c(c1)ncn2-c1ccc2cccc(N3CCC(N)CC3)c2n1,0.82 °C
13,Cc1ccc(NC(=O)c2ccc(CN3CCN(C)CC3)cc2)cc1Nc1nc(-c2cccnc2)cs1 [Masitinib (AB1010)],1.59 °C
14,Cn1cc(-c2cnn3c(N)c(Br)c([C@@H]4CCCNC4)nc23)cn1,1.36 °C
15,COc1ccc(-c2cc3c(C)nc(N)nc3n([C@H]3CC[C@H](OCCO)CC3)c2=O)cn1,0.98 °C
16,Cc1ccc(S(=O)(=O)/C=C/C#N)cc1,-1.26 °C
17,"CCCS(=O)(=O)Nc1ccc(F)c(C(=O)c2c[nH]c3ncc(-c4ccc(Cl)cc4)cc23)c1F [Vemurafenib (PLX4032, RG7204)]",10.2 °C
18,C[C@@H](N)c1ccc(C(=O)Nc2ccnc3[nH]ccc23)cc1,1.35 °C
19,O=C(NC1CCNCC1)c1n[nH]cc1NC(=O)c1c(Cl)cccc1Cl,0.78 °C and 1.25 °C

row,SMILES,thermal shift delta Tm
1,NCC(=O)Nc1ccc(-n2nc(C(F)(F)F)cc2-c2ccc3c(ccc4ccccc43)c2)cc1,4.36 °C
2,CCn1c(-c2nonc2N)nc2cnc(Oc3cccc(NC(=O)c4ccc(OCCN5CCOCC5)cc4)c3)cc21,1.01 °C
3,COc1cc2c3cc1Oc1c(OC)c(OC)cc4c1[C@@H](Cc1ccc(O)c(c1)Oc1ccc(cc1)C[C@@H]3N(C)CC2)N(C)CC4 [Berbamine (dihydrochloride)],-0.73 °C
4,COc1cc2ncc(-c3ccccc3)nc2cc1OC [Tyrphostin AG 1296],3.29 °C
5,C[C@H]1CNCCCN1S(=O)(=O)c1cccc2cncc(F)c12 [Ripasudil (K-115) hydrochloride dihydrate],1.17 °C
6,N#Cc1c(NC(=O)c2cccc3ccccc23)sc2c1CCCC2 [JNK Inhibitor IX],1.18 °C
7,CC(C)N(CCC(=O)c1ccc2ccccc2c1)Cc1ccccc1,-0.95 °C
8,COC(=O)c1ccc2c(c1)NC(=O)/C2=C(\Nc1ccc(N(C)C(=O)CN2CCN(C)CC2)cc1)c1ccccc1 [Nintedanib (BIBF 1120)],1.75 °C
9,Nc1ccc(-c2ccc3ncc4ccc(=O)n(-c5cccc(C(F)(F)F)c5)c4c3c2)cn1 [Torin 2],1.09 °C
10,COc1ccc2c(Oc3ccc(NC(=O)c4c(C)n(CC(C)(C)O)n(-c5ccccc5)c4=O)nc3)ccnc2c1,0.76 °C
11,COc1ncc(-c2ccc3nccc(-c4ccnnc4)c3c2)cc1NS(=O)(=O)c1ccc(F)cc1F,0.36 °C
12,Cc1c[nH]c(/C=C2\C(=O)Nc3ccccc32)c1CCC(=O)O,11.5 °C
13,Cc1cc(Nc2cc(Cl)nc(Oc3ccc([N+](=O)[O-])cc3)n2)n[nH]1 [Autophinib],0.66 °C
14,O=C(c1ccc(/C=C/c2n[nH]c3ccccc23)cc1)N1CCNCC1,11.6 °C
15,COc1ccc(CNC(=O)Nc2ncc([N+](=O)[O-])s2)cc1,0.81 °C
16,Cc1cc2c(F)c(Oc3ncnn4cc(OC[C@@H](C)O)c(C)c34)ccc2[nH]1,1.36 °C
17,C=CC(=O)Nc1cccc(Oc2nc(Nc3ccc(N4CCN(C)CC4)cc3)nc3ccsc23)c1,0.93 °C
18,O=c1cc(N2CCOCC2)oc2c(-c3ccc4c(c3)OCCO4)csc12,0.29 °C
19,c1nc2c(NC3CCCCC3)nc(Nc3ccc(N4CCOCC4)cc3)nc2[nH]1 [Reversine],11.7 °C
